Results reported in PubChem BioAssay (Tox21).
Several values for one entry are separate records, joined by “and”; a condition that tells them apart may be missing. Equal values may be shown once. Results filed as inconclusive are left out. Activity calls are given as the source filed them. Unless noted, calls come from the whole dose curve; as a rule, active = well fitted curve in the direction sought with a large enough effect in the repeat runs; inconclusive = weak or mixed curves; inactive = no such curve, though single readings can be large; an effect the other way counts as inactive or inconclusive.

What was measured:
[1] = qHTS assay to identify small molecule agonists of the hypoxia (HIF-1) signaling pathway (AID 1224846; active = well fitted activation curve with a large enough effect in the signal ratio in the repeat runs, not every such curve was filed as active; the % refers to the signal ratio)
Procedure, shortened: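 Measured by blue/green FRET after loading CCF4-AM: beta-lactamase expressed from a hypoxia response element in ME-180 cells. Test agents were delivered in DMSO and left 17 hrs; cells had been plated 5 hrs earlier in low-serum (0.5% dialyzed FBS) medium.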

[2] = qHTS assay to identify small molecule agonists of H2AX - cell viability counter screen (AID 1224847; calls by dose curve; note: nearly all actives have a fitted effect of over 30% in size; note: potency is the fitted concentration of half-maximal effect)
Procedure, shortened: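 For this counter screen, overnight-attached CHO-K1 cells received test compounds (15 concentrations, 0.76% DMSO final); 3 hr later at 37C, CellTiter-Glo reagent was added and luminescence recorded after 30 min at room temperature.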

[3] = qHTS RealTime-Glo MT Cell Viability Assay in HepG2 cells - 24 hour (AID 1224867); note: nearly all actives have a fitted effect of over 50% in size; note: potency is the fitted concentration of half-maximal effect
Procedure, shortened: (§1)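 HepG2 suspension premixed with RealTime-Glo reagents is plated at 600 cells per well and left 5 h at 37 C/5% CO2. Compounds in DMSO then go in, and bioluminescence reflecting viable cell number is recorded over 40 h.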

[4] = qHTS RealTime-Glo MT Cell Viability Assay in HEK293 cells - 32 hour (AID 1224868); note: nearly all actives have a fitted effect of over 50% in size; note: potency is the fitted concentration of half-maximal effect
Procedure, shortened: (§2)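 Reads taken at 0, 8, 16, 24, 32 and 40 h from the same wells. HEK293 cells (600/well) carried RealTime-Glo reagents from seeding, with compound added after a 5 h settle at 37 C.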

[5] = A CellTox Green Cytotoxicity Assay to monitor cytotoxicity in HEK293 cells - 0 hour (AID 1224869); note: nearly all actives have a fitted effect of over 50% in size
Procedure, shortened: (§3)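 Each value comes from one timepoint of a single continuous run in which HEK293 cells with CellTox Green were exposed to compound for up to 40 h at 37 C, dye fluorescence rising with cell death.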

[6] = qHTS RealTime-Glo MT Cell Viability Assay in HepG2 cells - 40 hour (AID 1224870); note: nearly all actives have a fitted effect of over 50% in size; note: potency is the fitted concentration of half-maximal effect
Procedure, shortened: (§4)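 HepG2 cells (600/well) mixed with RealTime-Glo MT reagent, settled 5 h at 37 C/5% CO2 before compound addition. Nonlytic NanoLuc luminescence from viable-cell prosubstrate reduction read repeatedly during 40 h treatment at 37 C.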

[7] = A CellTox Green Cytotoxicity Assay to monitor cytotoxicity in HEK293 cells - 40 hour (AID 1224871); note: nearly all actives have a fitted effect of over 45% in size; note: potency is the fitted concentration of half-maximal effect
Procedure, shortened: as §3

[8] = qHTS RealTime-Glo MT Cell Viability Assay in HEK293 cells - 16 hour (AID 1224872); note: nearly all actives have a fitted effect of over 50% in size; note: potency is the fitted concentration of half-maximal effect
Procedure, shortened: as §2

[9] = qHTS RealTime-Glo MT Cell Viability Assay in HepG2 cells - 8 hour (AID 1224873); note: nearly all actives have a fitted effect of over 55% in size
Procedure, shortened: as §4

[10] = qHTS RealTime-Glo MT Cell Viability Assay in HEK293 cells - 40 hour (AID 1224874); conditions: RealTime-Glo luminescence; max response: stronger effect = lower value; note: nearly all actives have a fitted effect of over 50% in size; note: potency is the fitted concentration of half-maximal effect
Procedure, shortened: (§5)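 qHTS format; HEK293 cells with NanoLuc/prosubstrate reagent, 37 C/5% CO2 for 5 h pre-dosing; compounds 23 nL in DMSO; luminescence at each time point reflects viable cells.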

[11] = A CellTox Green Cytotoxicity Assay to monitor cytotoxicity in HEK293 cells - 24 hour (AID 1224875); note: nearly all actives have a fitted effect of over 45% in size; note: potency is the fitted concentration of half-maximal effect
Procedure, shortened: as §3

[12] = A CellTox Green Cytotoxicity Assay to monitor cytotoxicity in HepG2 cells - 16 hour (AID 1224876); note: nearly all actives have a fitted effect of over 45% in size; note: potency is the fitted concentration of half-maximal effect
Procedure, shortened: (§6)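 Continuous culture of HepG2 cells with a membrane-impermeant DNA dye; rising fluorescence marks dead cells. Compound exposure lasted up to 40 h at 37 C, with reads every 8 h from 0 h.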

[13] = qHTS RealTime-Glo MT Cell Viability Assay in HepG2 cells - 32 hour (AID 1224877); note: nearly all actives have a fitted effect of over 55% in size; note: potency is the fitted concentration of half-maximal effect
Procedure, shortened: as §1

[14] = A CellTox Green Cytotoxicity Assay to monitor cytotoxicity in HepG2 cells - 24 hour (AID 1224878); note: nearly all actives have a fitted effect of over 45% in size; note: potency is the fitted concentration of half-maximal effect
Procedure, shortened: as §6

[15] = A CellTox Green Cytotoxicity Assay to monitor cytotoxicity in HepG2 cells - 40 hour (AID 1224879); note: nearly all actives have a fitted effect of over 40% in size; note: potency is the fitted concentration of half-maximal effect
Procedure, shortened: as §6

[16] = qHTS assay to identify small molecule agonists of H2AX (AID 1224845; active = well fitted activation curve with a large enough effect in the signal ratio in the repeat runs, not every such curve was filed as active; the % refers to the signal ratio)
Procedure, shortened: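 Wild-type CHO-K1 cells, plated overnight, exposed 3hr at 37C to 15 concentrations (0.76% DMSO final). Lysed, then HTRF anti-pH2AX (S139) cryptate and anti-H2AX-d2 antibodies, 24 hr room temperature; 665/620 nm emission read.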

[17] = qHTS assay to identify small molecule antagonists of the estrogen related receptor (ERR) signaling pathway from Tox21 library (AID 1224848); note: nearly all actives have a fitted effect of over 50% in size; note: potency is the fitted concentration of half-maximal effect
Procedure, shortened: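 Luminescent reporter read-out (ONE-Glo) from NTP's ERR cell line after 18 h treatment at 37 C with DMSO-dissolved Tox21 compounds; cells pre-plated 6 h beforehand at 2,000 per well.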

[18] = qHTS assay to identify small molecule agonists of the estrogen related receptor (ERR) signaling pathway from Tox21 library (AID 1224849; calls by dose curve; note: nearly all actives have a fitted effect of over 15% in size); conditions: ERR reporter cell line, ONE-Glo luciferase, 18 h
Procedure, shortened: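 We plated ERR reporter cells, waited 6 h, added compounds in DMSO by pin tool and incubated them 18 h at 37 C. ONE-Glo was then added and luminescence read after 30 min.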

[19] = qHTS RealTime-Glo MT Cell Viability Assay in HEK293 cells - 0 hour (AID 1224880)
Procedure, shortened: as §5

[20] = qHTS assay to identify small molecule agonists of the hypoxia (HIF-1) signaling pathway - cell viability counter screen (AID 1224844; calls by dose curve; note: nearly all actives have a fitted effect of over 50% in size)
Procedure, shortened: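 Luminescent ATP content (CellTiter-Glo, 30 min, room temperature) served as the viability measure in HRE-bla ME-180 cells exposed to compounds for 17 hrs in low-serum medium (0.5% dialyzed FBS).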
% is set by controls: 0 for no effect and ±100 for the full control effect.

C=CCCC(=O)/C=C/C1C(C)=CCCC1(C)C (stereo unspecified)
active: Potency [2] 89.8 µM | Potency [7] 24.5 µM | Potency [11] 34.7 µM
inactive: Potency [1] | Potency [3] | Potency [4] | Potency [5] | Potency [6] | Potency [8] | Potency [9] | max response [10] -12.7% | Potency [12] | Potency [13] | Potency [14] | Potency [15]

Clc1ccnc(Cl)n1
inactive: Potency [16] | Potency [2] | Potency [17] | activity change, positive = activation ([18]; at 92.4 µM (top of the series)) -1.53% | Potency [3] | Potency [4] | Potency [5] | Potency [6] | Potency [7] | Potency [8] | Potency [9] | max response [10] 11.8% | Potency [11] | Potency [12] | Potency [13] | Potency [14] | Potency [19]

COC1=C(OC)C(=O)C(CCCCCCCCCCO)=C(C)C1=O
inactive: activity change, positive = activation ([18]; at 42.5 µM (top of the series)) -46.7% | Potency [5] | Potency [6] | Potency [11] | Potency [13] | Potency [14] | Potency [19]
active: Potency [17] 18.8 µM | Potency [4] 5.35 µM | Potency [8] 2.39 µM | Potency [10] 5.35 µM

O=c1[nH]c2ccccc2n1CCCN1CCN(C(c2ccccc2)c2ccccc2)CC1
inactive: Potency [5] | Potency [7] | Potency [19]
active: Potency [3] 23.9 µM | Potency [4] 12 µM | Potency [6] 23.9 µM | Potency [8] 10.7 µM | Potency [10] 12 µM | Potency [13] 26.8 µM | Potency [14] 23.9 µM | Potency [15] 23.9 µM

CCC(C)(CCC(C)C)C(=O)[O][Sn]([CH3])([CH3])[O]C(=O)C(C)(CC)CCC(C)C (stereo unspecified)
inactive: Potency [16] | Potency [2] | activity change, positive = activation ([18]; at 92.4 µM (top of the series)) -20.9% | Potency [3] | Potency [5] | Potency [6] | Potency [7] | Potency [9] | max response [10] 0.738% | Potency [12] | Potency [13] | Potency [14] | Potency [15] | Potency [19]

Cc1cc(=O)oc2cc(O)cc(O)c12
inactive: activity change, positive = activation ([18]; at 92.4 µM (top of the series)) -20.6% | Potency [4] | Potency [5] | Potency [6] | Potency [8] | Potency [9] | max response [10] -8.17% | Potency [12] | Potency [13] | Potency [14] | Potency [15] | Potency [19]

C/C=C/C=C/COC(=O)C(C)C
active: Potency [15] 43.6 µM
inactive: Potency [1] | Potency [5] | Potency [9] | Potency [19]

COC(=O)C1=C(C)NC(C)=C(C(=O)OCCN2CCN(C(c3ccccc3)c3ccccc3)CC2)C1c1cccc([N+](=O)[O-])c1 (stereo unspecified)
inactive: Potency [2] | activity change, positive = activation ([18]; at 42.5 µM (top of the series)) -44.8% | Potency [5] | Potency [7] | Potency [11] | Potency [12] | Potency [14] | Potency [15] | Potency [19]
active: Potency [17] 11.9 µM

COc1c(C)c2c(c(O)c1C/C=C(\C)CCC(=O)OCCN1CCOCC1)C(=O)OC2
inactive: Potency [1] | Potency [2] | Potency [17] | activity change, positive = activation ([18]; at 42.5 µM (top of the series)) -23.6% | Potency [4] | Potency [5] | Potency [7] | Potency [8] | Potency [11] | Potency [12] | Potency [13] | Potency [14] | Potency [15]

CCn1c2ccccc2c2cc([N+](=O)[O-])ccc21
inactive: Potency [20] | Potency [5] | Potency [6] | Potency [7] | max response [10] -23.8% | Potency [11] | Potency [12] | Potency [13] | Potency [14] | Potency [15] | Potency [19]

CN(C)[C@@H](CCOc1cccc2ccccc12)c1ccccc1
inactive: Potency [1] | activity change, positive = activation ([18]; at 42.5 µM (top of the series)) -27.2% | Potency [5] | Potency [19]

CCCCC/C=C\C/C=C\CCCCCCCC(=O)O
inactive: Potency [16] | Potency [2] | Potency [3] | Potency [4] | Potency [5] | Potency [6] | Potency [7] | Potency [8] | Potency [9] | max response [10] 6.43% and 5.51% | Potency [11] | Potency [12] | Potency [13] | Potency [14] | Potency [15] | Potency [19]

CN1CCN2c3ccccc3Cc3ccccc3C2C1 (stereo unspecified)
inactive: Potency [16] | Potency [2] | Potency [17] | activity change, positive = activation ([18]; at 42.5 µM (top of the series)) -10.4% | Potency [3] | Potency [4] | Potency [5] | Potency [6] | Potency [7] | Potency [8] | max response [10] -5.98% | Potency [11] | Potency [12] | Potency [13]

CC(C)(C)c1csc(-c2cc3cc(OCc4ccccc4CC(=O)O)ccc3o2)n1
active: Potency [2] 113 µM | Potency [4] 38.9 µM | Potency [7] 54.9 µM | Potency [10] 38.9 µM | Potency [11] 54.9 µM | Potency [12] 54.9 µM | Potency [14] 54.9 µM | Potency [15] 54.9 µM
inactive: Potency [3] | Potency [5] | Potency [6] | Potency [13] | Potency [19]
